The nature of assay [1]: inhibitors of TNFa-induced NFkB p65 translocation, primary screen, imaging, HUVEC, MLSMR starter and 10KST1 sets (AID 438;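 active = inhibition above 20% together with a positive visual image hit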;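 also: compound added about 3h40 before a 20 min TNFalpha stimulation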;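 as to inhibition: signal is the nuclear over cytoplasmic p65 intensity ratio per well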). The conditions noted are these: HUVEC TNFa-induced p65 nuclear translocation; cell count: measured here: nuclei count (cytotoxicity indicator), at 2.08 µM; inhibition: at 2 µM, stronger effect = higher value, 0% TNFa-plus-vehicle, 100% no-TNFa wells.
Assay [2] is described as follows: reduction of polyQ htt aggregates in cells – imaging, exon1htt(103Q)mCFP cells, high-content imaging, primary screen (AID 483;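 active = visual image review flags a hit and inhibition of aggregation exceeds 20%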;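 also: compound exposure lasted 3 days before fixation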;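 as to nuclei count: percent of the per-plate median nuclei count of sample wells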). The conditions noted are these: exon1htt(103Q)mCFP cell line, aggregate imaging, at 2 µM; inhibition of aggregation: stronger effect = higher value; nuclei count: measured here: cell count, toxicity.
Assay [3] in a line: Primary imaging screen for DUSP6 inhibitors that restore phospho-Erk in transfected HeLa cells, chemical complementation (AID 609;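 active = compounds giving at least 50% inhibition in the cell-based MKP-3 phosphatase rescue imaging test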;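 as to inhibition: phospho-Erk level distribution per well compared with pooled transfected vehicle control wells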). The conditions noted are these: HeLa MKP-3 transfected, phospho-Erk imaging KS statistic, at 10 µM, cells stimulated with TPA for 15 min.
In assay [4] the target is Dual specificity protein phosphatase 6 (Homo sapiens) (UniProt Q16828). Described as above. The conditions noted are these: HeLa MKP-3 transfected, phospho-Erk imaging KS statistic; at 10 µM; stronger effect = higher value; cells stimulated with TPA for 15 min.
Assay [5] concerns the target Voltage-gated potassium channel subunit beta-2 (Rattus norvegicus) (UniProt P62483). The assay is described as follows: inhibitors of rat Kvbeta2 reductase activity – biochemical, NADPH fluorescence, primary screen (AID 622;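 active = fluorescence slope higher than the sample average by over 3 SD, cut at about -0.22 in these data, passing the limit was not always enough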;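 also: slope of raw intensity against log time taken from 70 to 1610 s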). The conditions noted are these: recombinant KvBeta, 4-cyanobenzaldehyde reduction, at 10 µM, stronger effect = higher value.
The target is the same in assay [6]. As to the kind of experiment: enhancers of rat Kvbeta2 NADPH turnover – biochemical, NADPH fluorescence, primary screen (AID 623;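 active = NADPH fluorescence slope more negative than the mean of all samples by about 3 SD, 99.7% confidence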;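 also: fluorescence intensity change per second fitted from 20 to 320 s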). The conditions noted are these: Recombinant KvBeta, NADPH fluorescence decrease slope, 10 min; at 10 µM; stronger effect = lower value.
The target of assay [7] is Alpha-2C adrenergic receptor (Homo sapiens) (UniProt P18825). The assay is described as follows: compounds altering alpha2C-coupled GIRK flux – cell-based, HEK293 alpha2C/GIRK1/2, thallium flux, primary screen (AID 624;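 active = fluorescence slope after compound addition differing from the mean of all screened samples at 99.7% confidence, in either direction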;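 also: slope of fluorescence ratio to pre-addition baseline per second over 15 to 24 s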). The conditions noted are these: thallium flux BTC fluorescence, at 10 µM, actives lie on both sides.
A short description of assay [8]: inhibitors of larval lipid processing in zebrafish, primary screen, whole organism, PED6 fluorescence, gall bladder and intestine (AID 686;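 active = a full or partial loss of lipid-probe fluorescence in the fish gall bladder, intestine or both, judged by eye; inactive = no fluorescence loss, or compound toxic to the fish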;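 also: larvae 5 to 7 days old with five fish per well; signal comes from phospholipase A2 cleavage of quenched PED6 carried via bile; overnight exposure to compound and PED6 before scoring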). The conditions noted are these: Zebrafish larvae PED6 lipid processing, fluorescence scoring; screened at 20 µM (by protocol).
Assay [9] in a line: loss of swimming-algae plug formation – whole organism, Chlamydomonas reinhardtii, WT vs cilia-less mutant, absorbance, 96-well, primary screen (AID 463189).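 Also: 0% = wild type cc124 cells in DMSO and 100% = ciliumless bld1 mutant cells.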 The conditions noted are these: Chlamydomonas reinhardtii gravitaxis, OD600 absorbance, 2 days; at 10 µM; stronger effect = higher value.
Assay [10] can be described thus: blockers of RIG-like receptor reporter activation – cell-based, Sendai virus stimulus, luciferase, 10K MLSCN set, TLR/RLR signaling modifier project, primary screen (AID 602276;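 active = inhibition at or above 50% at 10 µM; inactive = inhibition below 50%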;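 also: firefly luciferase from ISG56 promoter only with Renilla not read in this screen; 0% = Sendai virus plus DMSO and 100% = medium plus DMSO without virus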). The conditions noted are these: HEK293 RL24 IRF3 luciferase reporter, at 10 µM, stronger effect = higher value. (In general: In a reporter assay the amount or activity of a reporter protein is the signal.)

A short description of assay [11]: TLR3 IRF3 reporter activation blockers – cell-based, poly I:C stimulus, luciferase, 10K MLSCN set, primary screen (AID 602277;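 active = inhibition of the reporter signal at or above 50%; inactive = inhibition below 50%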). The conditions noted are these: HEK293-TLR3 RL24 IRF3 luciferase reporter, at 10 µM, stronger effect = higher value.
Assay [12] in a line: endothelial E-selectin expression blockers – imaging, HUVEC, immunofluorescence, MLSMR starter and 10KST1 sets, primary screen (AID 487;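 active = visually confirmed hit in the image check and inhibition above 20%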;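 as to inhibition: signal is fraction of cell area covered by stained E-selectin grains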;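 as to nuclei count: 100% = median nuclei count of all wells on the same plate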). The conditions noted are these: HUVEC TNFalpha-induced E-selectin immunofluorescence imaging, at 2 µM; inhibition: stronger effect = higher value; nuclei count: measured here: cell number, toxicity.
Assay [13] addresses Muscarinic acetylcholine receptor M4 (Homo sapiens) (UniProt P08173). As to the kind of experiment: M4-linked GIRK flux change, two-sided – cell-based, HEK293 M4/GIRK, thallium flux, BTC-AM, M4 allosteric agonist project, primary screen (AID 625;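 active = fluorescence slope after compound addition differing from the mean of all tested samples at 99.7% confidence, mostly higher but some lower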;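 also: thallium influx through GIRK channels coupled to M4 in HEK293 cells with BTC-AM dye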). The conditions noted are these: at 10 µM, actives lie on both sides.
Setting [14] is: measured here: cell density z-score.
The mark [15] stands for this setting: measured here: nuclear c-Myc green intensity z-score.
[16] abbreviates: measured here: nuclear pErk red intensity z-score, stronger effect = higher value.

Usually inhibition stands for the change of the read-out against control, counted positive when it falls.

Values joined by “and” are separate entries in the source; they are usually repeats but may differ in a detail not shown here. Identical values can stand only once. Active and inactive are the calls of the source.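 The calls were made as follows, unless noted: active = inhibition at or above 50% relative to wild type and mutant plate controls; inactive = inhibition below 50%.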

Chain of Alpha-2C adrenergic receptor (Homo sapiens) (P18825 whole entry, looked up): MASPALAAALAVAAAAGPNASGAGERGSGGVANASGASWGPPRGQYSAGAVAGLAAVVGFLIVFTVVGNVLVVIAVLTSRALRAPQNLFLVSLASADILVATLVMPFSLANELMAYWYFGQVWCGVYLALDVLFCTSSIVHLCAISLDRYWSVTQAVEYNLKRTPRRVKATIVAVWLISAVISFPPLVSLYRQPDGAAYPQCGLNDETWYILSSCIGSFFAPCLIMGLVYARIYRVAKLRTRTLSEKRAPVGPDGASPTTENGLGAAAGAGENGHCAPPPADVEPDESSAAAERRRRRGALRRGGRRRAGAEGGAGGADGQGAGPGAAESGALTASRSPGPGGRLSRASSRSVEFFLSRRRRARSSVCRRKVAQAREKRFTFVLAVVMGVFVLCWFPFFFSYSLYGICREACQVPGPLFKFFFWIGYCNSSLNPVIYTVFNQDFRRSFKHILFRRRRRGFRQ
Chain of Dual specificity protein phosphatase 6 (Homo sapiens) (Q16828 whole entry, looked up): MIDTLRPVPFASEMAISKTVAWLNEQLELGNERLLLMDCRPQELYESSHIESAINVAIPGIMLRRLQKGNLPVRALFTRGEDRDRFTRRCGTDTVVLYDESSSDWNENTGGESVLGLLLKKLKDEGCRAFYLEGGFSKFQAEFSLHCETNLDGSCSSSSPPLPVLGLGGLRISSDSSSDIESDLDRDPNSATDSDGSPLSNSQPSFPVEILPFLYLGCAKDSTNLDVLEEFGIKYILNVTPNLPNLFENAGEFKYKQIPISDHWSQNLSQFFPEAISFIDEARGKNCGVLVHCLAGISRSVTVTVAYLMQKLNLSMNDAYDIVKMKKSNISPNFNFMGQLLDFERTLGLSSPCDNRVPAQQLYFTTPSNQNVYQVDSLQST
Chain of Voltage-gated potassium channel subunit beta-2 (Rattus norvegicus) (P62483 whole entry, looked up): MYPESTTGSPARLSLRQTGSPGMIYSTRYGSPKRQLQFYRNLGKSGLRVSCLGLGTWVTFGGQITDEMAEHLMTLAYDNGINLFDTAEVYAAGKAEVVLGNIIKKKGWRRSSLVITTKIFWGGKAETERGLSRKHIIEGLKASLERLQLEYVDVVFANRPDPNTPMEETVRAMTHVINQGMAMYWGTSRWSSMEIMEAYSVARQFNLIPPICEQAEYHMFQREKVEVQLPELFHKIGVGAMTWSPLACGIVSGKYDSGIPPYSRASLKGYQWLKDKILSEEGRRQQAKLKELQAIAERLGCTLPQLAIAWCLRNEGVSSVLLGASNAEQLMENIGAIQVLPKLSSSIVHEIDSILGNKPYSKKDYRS
Chain of Muscarinic acetylcholine receptor M4 (Homo sapiens) (P08173 whole entry, looked up): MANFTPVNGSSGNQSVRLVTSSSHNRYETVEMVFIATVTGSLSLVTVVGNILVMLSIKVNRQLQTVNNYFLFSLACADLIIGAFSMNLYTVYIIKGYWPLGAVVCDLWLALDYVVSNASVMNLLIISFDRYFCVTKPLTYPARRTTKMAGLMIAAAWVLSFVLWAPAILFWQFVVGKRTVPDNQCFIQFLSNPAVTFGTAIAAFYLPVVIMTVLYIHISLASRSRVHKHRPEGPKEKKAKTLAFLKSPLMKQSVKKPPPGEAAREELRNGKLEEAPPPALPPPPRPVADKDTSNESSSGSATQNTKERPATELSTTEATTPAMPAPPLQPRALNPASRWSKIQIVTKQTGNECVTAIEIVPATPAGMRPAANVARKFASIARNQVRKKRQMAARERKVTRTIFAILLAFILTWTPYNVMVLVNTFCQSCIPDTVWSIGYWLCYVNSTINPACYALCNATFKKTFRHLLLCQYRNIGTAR

Consider `Fc1cc(F)c(F)c(SCCc2ccncc2)c1F`, for which, in [1], the cell count was 541. For the same molecule, the inhibition in [1] is -0.9% (inactive); in assay [4], -7.28% (inactive); in [9], 97.5% (active); in assay [10], 7% (inactive); in assay [11] it was -1.64% (inactive). For the same molecule, the inhibition of aggregation in [2] was -11.2% (inactive). The molecule also registered a nuclei count in assay [2] of 104%. Also, the figures for the z-score in [3] (setting [14]), in assay [3] (setting [15]) and in assay [3] (setting [16]) were 0.361, 0.923 and 0.0696, respectively. The fluorescence slope in [5] is -0.422 (inactive). Moreover, the NADPH fluorescence slope in assay [6] was -1.5e-05 (inactive). Also, the slope in [7] is 0.0056 (inactive). Further, the molecule was called inactive in [8].

As for `CCCn1c(=O)[nH]c(=O)c2[nH]cnc21`, the cell count in assay [1] was determined as 615. Moreover, the inhibition was -1.8% (inactive) in assay [1]; -98.8% (inactive) in assay [12]; 19% (inactive) in assay [4]; 4.71% (inactive) and 14.1% (inactive) in assay [9]; 18.8% (inactive) in assay [10]; 33.6% (inactive) in [11]. In addition, the nuclei count in assay [12] stood at 137%. Moreover, the z-score is 2.73 in assay [3] (setting [14]), -1.33 in assay [3] (setting [15]) and 0.0338 in assay [3] (setting [16]). Further, the fluorescence slope in [5] is -0.494 (inactive). In assay [6], the NADPH fluorescence slope was -7.3e-05 (inactive). Besides, in assay [7], the slope is 0.00482 (inactive). In addition, the outcome in assay [8] was inactive.

Turning to `Cc1ccc(C2C3CN(C(C)C)CC=C3C(C#N)=C(N)C2(C#N)C#N)cc1` (stereo not drawn), the cell count in assay [1] is 620. The inhibition in assay [1] was 0.1% (inactive); in assay [12] it was -85.5% (inactive); in assay [4] it was 70.4% (inactive); in assay [9] it was 8.92% (inactive); in assay [10], 22.9% (inactive); in [11], 22.3% (inactive). Further, the nuclei count is 99.1% in assay [2] and 145% in assay [12]. The figures for the z-score in assay [3] (setting [14]), in [3] (setting [15]) and in assay [3] (setting [16]) were 1.72, 2.35 and 0.446, respectively. Besides, the fluorescence slope in assay [5] is -0.33 (inactive). Besides, the NADPH fluorescence slope in assay [6] is -1.4e-05 (inactive). Further, in [7], the slope is -0.00688 (active). For the same molecule, in assay [8], the call was inactive.

Consider `O=C(OCCCN1CCCC1)C1(c2ccccc2)CCCC1`, for which the cell count in [1] is 621. The inhibition was 2.6% (inactive) in assay [1]; 39.9% (inactive) in assay [12]; 1.04% (inactive) in assay [4]; 91.8% (active) in assay [9]; -13.4% (inactive) in assay [10]; -17.4% (inactive) in assay [11]. Also, in [2], the inhibition of aggregation was -0.8% (inactive). Further, the nuclei count is 80.3% in [2] and 126% in assay [12]. Moreover, the z-score in assay [3] (setting [14]) was -0.268; in assay [3] (setting [15]), -0.108; in [3] (setting [16]), -0.136. Moreover, the fluorescence slope is -0.456 (inactive) in assay [5] and 0.00493 (inactive) in [13]. Also, in assay [6], the NADPH fluorescence slope is -5.5e-05 (inactive). Besides, the molecule was called inactive in assay [8].

Take `CCn1nc(C(=O)O)c(=O)c2cc3c(cc21)OCO3`: in assay [1], the cell count amounted to 692. Also, the inhibition was -0.9% (inactive) in assay [1]; -72.8% (inactive) in assay [12]; 1.48% (inactive) in assay [4]; -5.01% (inactive) and 17.9% (inactive) in [9]; 8.87% (inactive) in assay [10]; 30.3% (inactive) in assay [11]. This molecule also registered a nuclei count in assay [12] of 125%. In addition, the z-score in assay [3] (setting [14]) was 0.431; in assay [3] (setting [15]) it was 0.329; in assay [3] (setting [16]), -0.702. In assay [5], the fluorescence slope was -0.476 (inactive). Besides, the NADPH fluorescence slope in [6] is -5.5e-05 (inactive). In [7], the slope was 0.00573 (inactive). Further, the call in assay [8] was inactive.

Turning to `Cc1oncc1C(=O)Nc1ccc(C(F)(F)F)cc1`, in assay [1], the cell count turned out to be 554. Moreover, the inhibition is -5.4% (inactive) in assay [1]; -80% (inactive) in assay [12]; -10.4% (inactive) in [4]; -2.73% (inactive) and -10% (inactive) in assay [9]; -116% (inactive) in assay [10]; -197% (inactive) in assay [11]. The nuclei count in assay [12] was found to be 111%. Further, the z-score in assay [3] (setting [14]) stood at 0.779; in assay [3] (setting [15]) it was 0.543; in assay [3] (setting [16]), 0.25. Further, in [5], the fluorescence slope was -0.489 (inactive). Besides, in assay [6], the NADPH fluorescence slope is -4.6e-05 (inactive). Also, in [7], the slope was 0.00635 (inactive). Also, the molecule was classed as inactive in assay [8].

Source of the values: PubChem BioAssay.
